Screening results deposited in PubChem by several laboratories.
GALR2 blocker: GALR2 (human) receptor antagonism; inhibition, % at 4 µM; GALR2-expressing cells, antagonist mode; 140,000 compounds, 0.39% hits; O43603; in the data active = inhibition above about 27%;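 also: cells stimulated with galanin 1-16 at roughly its EC80; 0% = agonist challenge control and 100% = basal control without agonist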
Target sequence (O43603 whole entry, looked up): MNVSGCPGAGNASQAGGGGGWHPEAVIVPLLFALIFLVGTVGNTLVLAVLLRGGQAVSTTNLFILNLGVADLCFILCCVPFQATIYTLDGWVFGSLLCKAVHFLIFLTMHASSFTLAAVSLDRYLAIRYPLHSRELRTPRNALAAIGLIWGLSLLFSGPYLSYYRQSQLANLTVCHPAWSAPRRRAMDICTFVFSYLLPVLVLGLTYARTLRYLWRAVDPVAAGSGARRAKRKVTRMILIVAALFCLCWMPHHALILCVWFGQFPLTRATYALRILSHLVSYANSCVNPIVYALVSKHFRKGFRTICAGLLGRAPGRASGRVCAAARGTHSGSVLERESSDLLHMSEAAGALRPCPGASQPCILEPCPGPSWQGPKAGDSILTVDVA
S1P2 ag: activates the human S1P2 receptor. O95136. S1P2-expressing cell line, agonist reporter read-out. activation, % at 4.5 µM. 97,000 compounds, 0.46% hits. AID 729; in the data active = activation above about 16%;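 also: 0% = vehicle low control and 100% = maximal reference agonist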
CD11b adhes enh: increases human CD11b/CD18 adhesion to fibrinogen; P05107+P11215; K562 CD11b/CD18 adhesion to fibrinogen, ATPlite luminescence; activation, % at 10 µM; 93,000 compounds, 0.07% hits; AID 1499;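 active = 10 µM primary screen giving 50% or more activity, confirmed by 40% or more on retest at that dose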
GALR2 agonist: agonists of human galanin receptor 2 (GALR2). GALR2-expressing cells, agonist activation read-out. O43603. 140,000 compounds, 0.48% hits. activation, % (test concentration not listed). AID 803; in the data active = activation above about 5%, passing the limit was not always enough;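 also: 0% = vehicle buffer wells and 100% = reference agonist at full effect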
S1P2 antag: S1P2 (human) receptor antagonism. 97,000 compounds, 0.21% hits. O95136. cell-based S1P2 antagonist assay, inhibition at 5 uM. AID 736. inhibition, % at 5 µM; in the data active = inhibition above about 45%;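 also: CRE beta-lactamase reporter cells expressing human S1P2 stimulated with S1P; 0% = agonist at EC80 alone and 100% = agonist plus reference antagonist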
CD11b adhes inh: inhibitors of human CD11b/CD18 binding to fibrinogen; P05107+P11215; K562 CD11b/CD18 adhesion to fibrinogen, ATPlite luminescence; Mn2+ added to activate the integrin; inhibition, % at 10 µM; 93,000 compounds, 0.54% hits; AID 1497;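 active = primary inhibition of 50% or more at 10 µM, then 40% or more on retest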
Starred values were filed as active, the others as inactive; · = no result shown. Only some compounds are listed: those with a hit (about 1.5% of all), similar ones and a draw of the others.

SMILES	GALR2 blocker	S1P2 ag	CD11b adhes enh	GALR2 agonist	S1P2 antag	CD11b adhes inh
CCCCCCN1CC(O)=C(c2nc3ccccc3[nH]2)C1=N	26	·	-4	7.2*	·	0
COc1cccc(-n2c(SCC(=O)NCc3cccs3)nc3ccccc3c2=O)c1	7	·	·	-1	·	·
O=S1(=O)C=C(Sc2nnc(-c3ccccc3)o2)c2ccccc21	88*	·	-3	-3	·	6
O=C(Nc1ccc(S(=O)(=O)N2CCCC2)cc1)c1ccc(CN2CCOCC2)cc1	8	-5	·	-1	19	·
O=c1ccn(-c2cccc(C(F)(F)F)c2)nc1-c1ccn(-c2ccccc2)n1	3	25*	6	-1	-27	-2
O=C(Cn1c2ccccc2c(=O)c2ccccc21)N/N=C/c1ccc(N2CCCC2)c([N+](=O)[O-])c1	9	·	87	4	·	1
COc1cccc(/C=N/NC(=O)c2nc(-c3ccccc3)cc(-c3ccccc3)n2)c1	-4	-4	·	-1	47*	·
COc1ccc(NC(=O)NS(=O)(=O)c2ccc(C)cc2)c(OC)c1	11	-7	-2	-1	9	1
O=c1c2c(nc3cc(-c4ccc(Cl)cc4)[nH]n13)CCS2	13	·	·	-1	·	·
COc1cc(/C=C(/C#N)c2nc3ccccc3[nH]2)ccc1OCC(=O)Nc1ccccc1C	-19	3	204*	-1	8	-3
Cc1nc2cc(NC(=O)N(C)c3ccc4ccccc4c3)ccc2o1	-35	-2	0	5.0*	4	-12
COCCn1c(=N)c(C(=O)NCCc2ccccc2)cc2c(=O)n3cccc(C)c3nc21	-1	0	·	-1	-9	·
O=S(=O)(C/C(=C/CO)S(=O)(=O)c1ccccc1)c1ccccc1	82*	-8	-1	0	80*	8
COC(=O)c1ccc(CSc2nc3ccc(C)cc3[nH]2)o1	8	12	-2	-2	-27	-3
COC(=O)/C=C1\N/C(=N\c2nc(C)cc(C)n2)N(c2ccc(C)c(C)c2)C1=O	16	·	·	0	·	·
O=C1C2C3C=CC(C3)C2C(=O)N1/N=C/c1cc(Br)cc([N+](=O)[O-])c1O (stereo unspecified)	-7	-2	-8	-1	8	57*
O=C(CSc1nnc(Nc2ccccc2)s1)Nc1ccc(S(=O)(=O)N2CCOCC2)cc1	-10	-5	-5	-1	-4	33
Cc1ccc(-c2csc3ncnc(SCC(=O)Nc4nnc(C)s4)c23)cc1	-2	-5	36	-2	3	-22
CCn1c2ccc(OC)cc2c2nc3ccccc3nc21	-1	34*	·	-1	-33	·
Nc1ccc(O)cc1C(=O)OCC(=O)c1ccc(C2CCCCC2)cc1	13	·	·	6.3*	·	·
COc1ccccc1-n1c(=O)oc2ccc(Cl)cc2c1=O	6	-5	-12	-3	-5	96*
O=C(COC(=O)c1ccccc1C(=O)c1ccccc1)NCCc1ccccc1	-2	·	1	7.0*	·	8
Cc1ccc(Cn2c(=N)c(C(=O)NCc3ccco3)cc3c(=O)n4ccccc4nc32)cc1	-4	24*	·	6.8*	-29	·
Cn1c(-c2sc3ccccc3c2Cl)n[nH]c1=S	-6	-1	-3	0	-7	-2
CC(C)CC(=O)Nc1cc([N+](=O)[O-])ccc1Cl	-8	17*	-2	-3	7	-6
SMILES	GALR2 blocker	S1P2 ag	CD11b adhes enh	GALR2 agonist	S1P2 antag	CD11b adhes inh
COc1ccc(N/C(C)=C/C(=S)Nc2ccccc2)cc1	-14	·	2	-1	·	0
CCCCCC(=O)Nc1nc(C)c(-c2csc(Nc3cc(Cl)ccc3OC)n2)s1	-19	17*	11	1	-19	0
Cc1[nH]c(=O)[nH]c(=O)c1NS(=O)(=O)c1ccc2c(c1)CCCC2	-13	-4	2	-1	-3	-20
COc1cccc2c1C(=O)O/C2=C/c1ccc2c(c1)OCO2	-3	2	0	-1	-26	52*
Cc1ccc(NC(=O)CCn2ccc([N+](=O)[O-])n2)nc1	-1	·	·	-1	·	·
CC(C)c1ccccc1OCCCCCNCCO	-13	-1	-2	1	6	-3
O=C(NCC1CCCO1)c1ccc(COc2ccccc2Br)cc1 (stereo unspecified)	-15	·	·	-1	·	·
